Screening results (PubChem BioAssay)
FadD28 FP inh: M. tuberculosis FadD28 bisubstrate binding inhibition; inhibition, % at 12.5 µM; actives 0.22% (n = 360,000); AID 588549; FadD28 bisubstrate probe binding, fluorescence polarization; in the data active = inhibition above about 8.5%, passing the limit was not always enough
FBA Mtb inh: inhibitors of M. tuberculosis fructose-bisphosphate aldolase; AID 588726; actives 2.3% (n = 360,000); purified M. tuberculosis FBA, fluorescence read-out; inhibition, % at 1 µM
Target sequence (P9WQA3 whole entry, looked up): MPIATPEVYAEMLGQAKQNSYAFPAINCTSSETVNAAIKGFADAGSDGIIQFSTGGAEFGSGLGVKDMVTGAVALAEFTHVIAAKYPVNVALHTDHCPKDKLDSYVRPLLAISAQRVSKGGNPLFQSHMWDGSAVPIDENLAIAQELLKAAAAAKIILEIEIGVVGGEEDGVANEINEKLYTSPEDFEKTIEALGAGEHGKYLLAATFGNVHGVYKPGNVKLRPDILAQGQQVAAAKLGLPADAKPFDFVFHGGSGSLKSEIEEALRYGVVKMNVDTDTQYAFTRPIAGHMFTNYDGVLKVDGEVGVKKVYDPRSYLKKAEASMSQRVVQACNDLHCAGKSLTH
Rv3671c protease: inhibits the M. tuberculosis serine protease Rv3671c; inhibition, % at 5.96 µM; AID 2606; actives 0.048% (n = 320,000); P9WHR9; in the data active = inhibition above about 38%;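 note: extracellular domain of Rv3671c used as enzyme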
Target sequence (P9WHR9 whole entry, looked up, the tested form may be a part): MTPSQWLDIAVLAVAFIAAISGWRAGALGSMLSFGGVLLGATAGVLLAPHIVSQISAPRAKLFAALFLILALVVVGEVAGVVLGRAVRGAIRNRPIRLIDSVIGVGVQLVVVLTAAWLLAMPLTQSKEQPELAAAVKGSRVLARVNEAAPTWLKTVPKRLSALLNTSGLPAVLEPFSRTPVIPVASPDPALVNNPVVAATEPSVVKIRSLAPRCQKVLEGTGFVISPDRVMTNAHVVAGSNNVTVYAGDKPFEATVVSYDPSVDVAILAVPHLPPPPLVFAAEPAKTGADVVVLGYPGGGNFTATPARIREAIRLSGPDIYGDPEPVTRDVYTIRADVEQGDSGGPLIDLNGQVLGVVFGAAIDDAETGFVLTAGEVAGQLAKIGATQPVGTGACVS
GDH-TPI counter-1: inhibits GDH-TPI coupling enzymes, artifact for Mtb FBA screen; GDH-TPI coupled enzyme counterscreen, NADH absorbance; inhibition, % at 4.8 µM; actives 1.2% (n = 360,000); in the data active = inhibition above about 30%
Mtb BioA inh: inhibitors of Mycobacterium tuberculosis BioA enzyme; purified M. tuberculosis BioA enzyme, plate reader; inhibition, % at 9.99 µM; actives 0.096% (n = 360,000); AID 602481; in the data active = inhibition above about 40%
Mtb FBA inh conf: confirmation of M. tuberculosis fructose-bisphosphate aldolase inhibitors | actives 78% (n = 5,600) | shares compounds with FBA Mtb inh | purified M. tuberculosis FBA, fluorescence read-out | inhibition, % at 1 µM
GDH-TPI counter-2: GDH-TPI inhibition counter-screen for FBA inhibitors | inhibition, % at 1 µM | shares compounds with FBA Mtb inh | GDH-TPI coupled enzyme counterscreen, fluorescence | actives 81% (n = 5,600) | AID 652141; in the data active = inhibition above about 10%
Large screens that a line does not name were inactive (follow-up assays come after a bar, where shown). Only some compounds are listed: those with a hit (about 3% of all), similar ones and a draw of the others. Cut-off read from the data, not from the text of the source, unless noted: active = inhibition above about 27%; inactive = the rest.

Cc1cc(=O)[nH]c2nc3ccccc3n12	FBA Mtb inh 47 (no result: Rv3671c protease) | Mtb FBA inh conf 76 | GDH-TPI counter-2 60
CCCNC(=O)N1C[C@H](O)COC[C@H]2O[C@@H](CC(=O)OC)CC[C@@H]21	none (no result: FadD28 FP inh, FBA Mtb inh, Rv3671c protease, GDH-TPI counter-1)
CC1CC(C)CN(c2oc(-c3ccco3)nc2C#N)C1 (stereo unspecified)	FBA Mtb inh 91 | Mtb FBA inh conf inactive | GDH-TPI counter-2 inactive
COC(=O)C1=CN(CCOC23CC4CC(CC(C4)C2)C3)C=C(C(=O)OC)C1c1ccsc1	FBA Mtb inh 62.6 (no result: Mtb BioA inh) | Mtb FBA inh conf 100.8 | GDH-TPI counter-2 85.3
CN(C)C1=NCC(CSC(=N)N)S1 (stereo unspecified)	FBA Mtb inh 68 | Mtb FBA inh conf 200 | GDH-TPI counter-2 175
CCOCCCNC(=S)NCCCNc1nc2c(C)cc(C)cc2cc1C#N	FBA Mtb inh 38.1 (no result: Rv3671c protease, Mtb BioA inh) | Mtb FBA inh conf active | GDH-TPI counter-2 147.4
O=C(c1ccc(F)cc1)n1ccc(-c2cnc(-c3ccccc3)s2)n1	FBA Mtb inh 47 | Mtb FBA inh conf 81 | GDH-TPI counter-2 59
C[C@@H]1CCCCO[C@@H](CN(C)S(=O)(=O)c2ccccc2)[C@@H](C)CN([C@H](C)CO)C(=O)c2cc(NC(=O)CCC(F)(F)F)ccc2O1	none (no result: FadD28 FP inh, FBA Mtb inh, Rv3671c protease, GDH-TPI counter-1)
CCCc1nnc2n1N=C(c1ccc(OC)c(OC)c1)CS2	none (no result: Mtb BioA inh)
COc1ccc(-c2ccc(C(=O)C3CC3)cc2)cc1	FBA Mtb inh 59.9 | Mtb FBA inh conf 51.8 | GDH-TPI counter-2 44.5
C[C@H](CO)N1C[C@H](C)[C@@H](CN(C)CC2CC2)Oc2ccc(NS(=O)(=O)c3cn(C)cn3)cc2C1=O	none (no result: FadD28 FP inh, FBA Mtb inh, Rv3671c protease, GDH-TPI counter-1)
O=C(NCCN1CCCCC1)[C@H]1N[C@H]2c3ccc(-c4ccc(F)cc4)c(=O)n3C[C@H]2[C@@H]1CO	none (no result: FadD28 FP inh, FBA Mtb inh, Rv3671c protease, GDH-TPI counter-1)
OCc1cn(-c2ccccc2)nc1-c1ccco1	none
Cc1ccc(C)c(N2CCN(C(=S)Nc3ccc4nc(N5CCOCC5)cc(C)c4c3)CC2)c1	FBA Mtb inh 27 | Mtb FBA inh conf 89 | GDH-TPI counter-2 64
Cc1cc(NCCCN(C)C)n2nc(-c3cccs3)cc2n1	none
Cc1ccc2cc(C#N)c(NCCNC(=O)C3CC3)nc2c1C	FBA Mtb inh 32.4 | Mtb FBA inh conf 133.1 | GDH-TPI counter-2 111.2
CNC(=O)C[C@H]1CC[C@@H]2[C@@H](COc3ccc(NC(=O)Nc4cccc(Cl)c4)cc3C(=O)N2C)O1	none (no result: FadD28 FP inh, FBA Mtb inh, Rv3671c protease, GDH-TPI counter-1)
Cc1ccc(NC2CCCN(C(=O)c3cnc4ccccn4c3=O)C2)cc1C (stereo unspecified)	none
C=CCNS(=O)(=O)c1ccc(C(=O)OCc2cc(=O)oc3cc(OC)ccc23)cc1	none (no result: FadD28 FP inh)
Cc1ccn2cc(-c3cccc([N+](=O)[O-])c3)nc2c1	none
CN(C)CCNC(=O)c1ccc2c(c1)N(Cc1ccc(F)cc1)CCS2	FBA Mtb inh 86.7 | Mtb FBA inh conf inactive | GDH-TPI counter-2 inactive
N#Cc1nc(COc2ccc(F)cc2)oc1N1CCCC1	none
C[C@H](CO)N1C[C@H](C)[C@@H](CN(C)C(=O)c2cnccn2)Oc2ncc(-c3cccc(C#N)c3)cc2C1=O	none (no result: FadD28 FP inh, FBA Mtb inh, Rv3671c protease, GDH-TPI counter-1)
CO[C@H](CN(C)S(=O)(=O)c1ccc(Cl)cc1)[C@H](C)CN([C@@H](C)CO)S(=O)(=O)c1cccc(Cl)c1	none (no result: FadD28 FP inh, FBA Mtb inh, Rv3671c protease, GDH-TPI counter-1)
Cc1cccc(-c2nc(C#N)c(N3CCCCC3)o2)c1	FBA Mtb inh 37.8 | Mtb FBA inh conf 35.5 | GDH-TPI counter-2 32.6
O=C(C[C@@H]1C[C@H]2c3cc(NS(=O)(=O)c4ccc(F)cc4)ccc3O[C@H]2[C@H](CO)O1)N1CCCCC1	none (no result: FadD28 FP inh, FBA Mtb inh, Rv3671c protease, GDH-TPI counter-1)
c1cncc(-c2nc3ccccc3o2)c1	none
Cc1ccc(NC(=O)CCl)cc1S(=O)(=O)N1CCCCCC1	none (no result: Mtb BioA inh)
COc1ccc2c(c1)cc(C(=O)O)n2C	FBA Mtb inh 64 | Mtb FBA inh conf active | GDH-TPI counter-2 active
Cc1nc2c(-c3ccc(F)cc3)c(C)[nH]n2c(=O)c1Cl	FBA Mtb inh 42.1 | Mtb FBA inh conf inactive | GDH-TPI counter-2 20.6
Cc1noc(C)c1NC(=O)N(C)C[C@H]1Oc2ccc(NS(=O)(=O)c3ccc(F)cc3)cc2CC(=O)N([C@H](C)CO)C[C@H]1C	none (no result: FadD28 FP inh, FBA Mtb inh, Rv3671c protease, GDH-TPI counter-1)
CC(=O)N1CCC2(CC1)CC(=O)c1cc(OCC(=O)NCc3ccco3)ccc1O2	FBA Mtb inh 35.4 (no result: Mtb BioA inh) | Mtb FBA inh conf 120.8 | GDH-TPI counter-2 79.6
CCCCN(C)C(=O)CCC(=O)Nc1ccc2nc(N3CCOCC3)cc(C)c2c1	FBA Mtb inh 49 | Mtb FBA inh conf 154 | GDH-TPI counter-2 125
CC(=O)Nc1cccc(S(N)(=O)=O)c1C	none (no result: Mtb BioA inh)
CCN(CC)CCNC(=O)Cn1c(-c2ccccn2)nc2ccccc21	FBA Mtb inh 37 | Mtb FBA inh conf 145 | GDH-TPI counter-2 121
O=C(/C=C/c1ccc(O)c(O)c1)OC1C(O)CC(OC(=O)/C=C/c2ccc(O)c(O)c2)(C(=O)O)CC1O (stereo unspecified)	none (no result: FadD28 FP inh)
C/C=C/c1cnc2c(c1)C(=O)N([C@H](C)CO)C[C@H](C)[C@@H](CN(C)Cc1ccncc1)O2	none (no result: FadD28 FP inh, FBA Mtb inh, Rv3671c protease, GDH-TPI counter-1)
Cc1noc(C)c1NC(=O)Nc1ccc2c(c1)CC(=O)N([C@H](C)CO)C[C@H](C)[C@@H](CN(C)C(=O)NC1CCCCC1)O2	none (no result: FadD28 FP inh, FBA Mtb inh, Rv3671c protease, GDH-TPI counter-1)
COc1ccc2c(c1)sc1nc(=O)ccn12	FBA Mtb inh 49 | Mtb FBA inh conf 117 | GDH-TPI counter-2 106
CCCCCCC(=O)N/N=C/c1c(O)n(CCCC)c(=S)[nH]c1=O	none
CC(O)CNc1ccc(-c2n[nH]c(=O)c3ccccc23)cc1[N+](=O)[O-] (stereo unspecified)	none
Cc1noc(C)c1NC(=O)N(C)C[C@H]1Oc2ccc(NC(=O)Nc3ccc(F)cc3)cc2CC(=O)N([C@H](C)CO)C[C@@H]1C	none (no result: FadD28 FP inh, FBA Mtb inh, Rv3671c protease, GDH-TPI counter-1)
Cc1cccn2c(=O)c3cc(C(=O)NCCCOC(C)C)sc3nc12	FBA Mtb inh 103 | Mtb FBA inh conf inactive | GDH-TPI counter-2 inactive
COc1ccccc1-c1cc2c(c3c1ccn3C)C1CCC2O1 (stereo unspecified)	FBA Mtb inh 73 (no result: Rv3671c protease, GDH-TPI counter-1) | Mtb FBA inh conf 127 | GDH-TPI counter-2 104
COc1ccc(C(=O)c2sc3nc(-c4ccc(OC)cc4)ccc3c2N)cc1	FBA Mtb inh 34 (no result: Mtb BioA inh) | Mtb FBA inh conf 28 | GDH-TPI counter-2 31
